ClpP mod: qHTS Assay for Activators of ClpP; AID 651965, 2013; hit rate 1.9% among 340,000; purified B. subtilis ClpP, FRET peptide cleavage, 20 min; Potency, µM (doses to about 57.5 µM); ATP-dependent Clp protease proteolytic subunit (Bacillus subtilis (strain 168)), P80244; active = well fitted falling curve with a large enough effect; inconclusive = small, poorly fitted or top-dose-only effect; inactive = no such curve, though single readings can be large or run the other way; note: the source files actives as falling curves though it sought activators and does not explain the sign; nearly all actives have a fitted effect of over 65% in size
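FRET quenching reversal measured ClpP activation: 10 microg/mL B. subtilis ClpP at pH 8 with the FRET-FV decapeptide, read at 430 nm after 320 nm excitation. The 20-min minus 0-min signal was scaled between DMSO/no-enzyme wells and ADEP (5.8 microM final).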
aSyn rescue: rescues yeast growth from alpha-synuclein toxicity; Yeast expressing alpha-synuclein, growth rescue, BacTiter-Glo, 24 h; hit rate 0.14% among 370,000; AID 652106; Potency, µM (series often up to 46.1 µM), usual class: activators; note: nearly all actives have a fitted effect of over 65% in size
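Rescue of yeast growth: cells expressing toxic alpha-synuclein, induced in galactose at OD600 0.02, incubated with compound 24 h at 30 C. ATP luminescence quantified growth; inhibitors of toxicity appear as activators.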
TDP-43 yeast inh: TDP-43 toxicity inhibition in yeast | TDP-43 expressing yeast growth rescue, BacTiter-Glo, 24 h | Potency, µM (series often up to 46.1 µM), actives largely listed as activators | hit rate 1.8% among 410,000 | AID 652104; note: nearly all actives have a fitted effect of over 50% in size
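Growth rescue of TDP-43-toxic yeast measured as ATP luminescence (BacTiter-Glo). Cells grown to mid-log in raffinose, induced in galactose at OD600=0.02, exposed to compound 24 hr at 30 deg C.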
Abeta yeast res: restores growth of yeast expressing A-beta42 peptide. AID 1347071. hit rate 0.063% among 410,000. yeast expressing A-beta42, growth rescue, OD600, 48 h; response scale: 0% DMSO, 100% iron-clioquinol control. Potency, µM (series often up to 46.1 µM), hits mostly activators; note: nearly all actives have a fitted effect of over 55% in size
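Yeast A-beta toxicity model in growth medium with pinned compounds, 48 h at 30 C; growth read as absorbance at 600 nm. Normalized to FeCl3/clioquinol equimolar mix (positive) and DMSO (negative).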
Mm-Cpn inhibitor: M. maripaludis TRiC chaperonin inhibition; hit rate 0.031% among 330,000; purified Mm-Cpn ATPase, ADP Transcreener TR-FRET; Potency, µM (titrated, usually from 76.9 µM), usual class: inhibitors; note: nearly all actives have a fitted effect of over 80% in size
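25 nM Mm-CPN + cpd, 10 min 37°C; + 10 uM ATP, 30 min 37°C; buffer 30 mM Tris pH 7.4, 100 mM KCl, 5 mM MgCl2, 1 mM DTT; Transcreener ADP HTRF detection 30 min RT.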
FUS suppressor: suppressors of FUS proteinopathy in yeast; S. cerevisiae FUS-expressing, growth rescue, OD600, 24 h; Potency, µM (highest dose often 76.6 µM), actives largely listed as activators; hit rate 0.24% among 390,000; note: nearly all actives have a fitted effect of over 55% in size
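S. cerevisiae expressing FUS from galactose induction served as the toxicity model. Growth after 24hr at 30C, read as absorbance at 600 nm, indicates suppression of toxicity; compounds dosed at several concentrations.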
A number is an active result; - = inactive; ? = inconclusive; . = no result shown; [ ] = another dose, or the depositor's remark. Only some compounds are listed: those with a hit (about 3.6% of all), similar ones and a draw of the others. Unless noted, calls come from the whole dose curve; as a rule, active = well fitted curve in the direction sought with a large enough effect; inconclusive = small, poorly fitted or top-dose-only effect, or another doubt; inactive = no such curve, though single readings can be large; an effect the other way counts as inactive or inconclusive.

SMILES | ClpP mod | aSyn rescue | TDP-43 yeast inh | Abeta yeast res | Mm-Cpn inhibitor | FUS suppressor
CN(C(=O)CSc1nc2ncccc2o1)c1ccc(F)cc1 | - | . | - | - | . | -
COCCN=C1NN=C(c2cc(C)n(CC3CCCO3)c2C)CS1 (stereo not given) | . | - | - | - | - | 35µM
O=C(C[n+]1csc2ccccc21)c1ccccc1 | - | . | . | . | . | .
Cc1ccc2oc(C(=O)Nc3nnc(C)s3)c(C)c2c1 | - | - | - | - | ? | -
CCN1CCN(Cc2ccc(NC(=O)c3cc(NC(=O)c4cc(-c5ccc(OC)cc5)n[nH]4)cc(OC)c3)cc2C(F)(F)F)CC1 | - | - | - | - | - | 28µM
COc1cc(NC(=O)CSc2nc3nc(C)c(Cc4ccc(C)cc4)c(C)n3n2)cc(OC)c1 | ? | . | - | - | . | 32µM
Cc1cc(N2CCCCC2)nc2ccc(NC(=O)c3cccc(F)c3)cc12 | - | . | - | - | . | -
CCCOc1ccccc1C(=O)N1CCC(c2nc3ccccc3s2)CC1 | - | . | ? | - | . | -
COC(=O)c1cc2sc(C)cc2n1Cc1ccc(Br)cc1F | ? | . | - | - | . | -
C=C1C(=O)[C@]23C[C@H]1CCC2[C@]1(C)C(=O)CC[C@@](C)(C(=O)O)C1C[C@@H]3O (stereo not given in full) | - | 15.8µM | 12.6µM | - | . | -
COC(=O)Cn1c(C2CC(=O)N(c3c(C)cccc3C)C2)nc2ccccc21 (stereo not given) | - | . | - | - | . | -
O=C(Nc1nc2ccc(F)cc2s1)c1ccccn1 | . | 11µM | - | ? | - | -
COc1ccc(C(=O)c2cn(Cc3ccc(F)cc3)c3ccc(C)cc3c2=O)cc1 | - | . | ? | - | . | -
COc1ccc(S(=O)(=O)N(C)C[C@H]2Oc3ccc(NC(=O)Nc4ccc5c(c4)OCO5)cc3CC(=O)N([C@@H](C)CO)C[C@@H]2C)cc1 | - | - | - | - | - | -
COc1ccccc1C(=O)Nc1cc(Cl)ccc1O | - | - | - | - | - | -
CCc1nnc(NC(=O)c2nc(S(=O)(=O)Cc3cccc(C)c3)ncc2Cl)s1 | - | - | 11µM | - | - | -
O=C(Nc1nc2c(s1)CCCC2)Oc1ccccc1 | - | - | - | - | - | -
Oc1ccc(-c2ccccc2)cc1CN1CCCCCC1 | . | - | - | - | - | -
COc1cccc(OC(C)c2ccnc3nc(/N=C/N(C)C)nn23)c1 (stereo not given) | 32µM | - | - | - | - | ?
CC1Cn2c(C(=O)NCc3cccc(Br)c3)cc3cccc(c32)S1 (stereo not given) | 32µM | . | - | ? | . | -
c1ccc(-c2csc3ncnc(NCc4ccccn4)c23)cc1 | - | - | ? | - | - | -
Cc1ccc(C(=O)n2nc(C)c(S(=O)(=O)N3CCCCCC3)c2C)cc1C | - | . | ? | - | . | -
CC(C)CNC(=O)[C@H]1N2C(=O)c3ccccc3C2SC1(C)C (stereo not given in full) | 28µM | - | - | - | - | -
CCn1c(COc2ccc(C)cc2)nnc1SCC(=O)Nc1cc(OC)ccc1OC | - | - | 13µM | - | - | ?
Cc1ccccc1CN1CCCCC(NC(=O)c2cc(-c3ccccc3)no2)C1=O (stereo not given) | . | . | . | . | . | -
SMILES | ClpP mod | aSyn rescue | TDP-43 yeast inh | Abeta yeast res | Mm-Cpn inhibitor | FUS suppressor
O=C(NCCc1ccccn1)C1CCN(S(=O)(=O)c2ccc(Cl)cc2)CC1 | - | - | -[9.22 µM] | - | - | -
COc1ccc(OCC(=O)O/N=C(\N)c2ccc(OC)cc2)cc1 | . | - | - | - | - | -
COC(=O)[C@@]1(Cc2ccc(F)cc2)[C@H]2c3cc(C(=O)N(C)C)n(CCc4c[nH]c5ccc(O)cc45)c3C[C@H]2CN1C(=O)c1ccccc1 | - | - | - | - | . | 15.8µM
C[C@H](NC(=O)/C=C/[C@H]1O[C@@H](n2ccc(=O)[nH]c2=O)[C@H](O)[C@@H]1O)C(=O)O | - | - | - | - | . | -
Cc1nc2ccc(NS(=O)(=O)c3c(F)cc(F)cc3Br)cc2s1 | - | ? | 16µM | - | - | -
O=C1CN(C(=O)COc2ccc(Cl)cc2)C(c2ccc(F)cc2)c2cc(Br)ccc2N1 (stereo not given) | - | . | ? | - | . | -
O=C(Cn1cnc2ccccc2c1=O)N1CCN(Cc2ccccc2)CC1 | 20µM | - | - | - | - | -
COCc1ccc(C(=O)N2CCCC(C(=O)c3cc(F)ccc3F)C2)s1 (stereo not given) | . | - | 11µM | - | - | -
CC1CCN(S(=O)(=O)c2ccc3nc(NCc4ccccc4)ccc3c2)CC1 | - | . | - | - | . | -
Cc1noc(Cn2c(=O)c3cc4c(cc3n(CC(=O)Nc3ccccc3Br)c2=O)OCO4)n1 | 11µM | . | - | - | . | -
O=C(NCCc1ccc(Cl)cc1)C(=O)NCC(c1cccs1)S(=O)(=O)c1cccs1 (stereo not given) | - | . | - | - | . | -
Cc1ccc(S(=O)(=O)N(Cc2cccc(Cl)c2)C(=O)N2CCN(C)CC2)cc1 | 14.1µM | - | - | - | - | -
CC(c1c[nH]c2ccccc12)c1c[nH]c2ccc(Br)cc12 (stereo not given) | . | . | . | . | . | -
CCn1c(SCC(=O)Nc2cccc(NC(C)=O)c2)nnc1-c1ccco1 | ? | - | - | - | - | -
CCOc1ccc(NC(=S)N2CCc3cc(OC)c(OC)cc3C2COc2ccc3c(C)cc(=O)oc3c2)cc1 (stereo not given) | 8.9µM | - | ? | - | - | .
COc1cc2ccccc2cc1C(=O)OCC(=O)Nc1ccc(Br)cc1 | - | - | . | . | . | .
Cc1cc(C)c(NS(=O)(=O)c2ccc(-c3cnc(C4CC4)o3)cc2)c(C)c1 | - | . | ? | 12.6µM | . | -
COc1ccc(CCNC(=O)c2cc3ccccc3oc2=O)cc1 | - | - | - | - | - | -
O=C(O)C1C2C=CC(C2)C1C(=O)NCc1ccc2c(c1)OCO2 (stereo not given) | - | - | - | - | - | -
COc1cc2c(cc1NC(=O)COC(=O)c1ccc(C(C)(C)C)cc1)oc1ccccc12 | . | - | - | - | - | -
C[C@]12CCC(O)CC1=CCC1C2CC[C@]2(C)/C(=N\NC(N)=S)CCC12 (stereo not given in full) | - | - | - | 2.5µM | - | -
CC(=O)COc1ccc2c3c(c(=O)oc2c1C)CCCCC3 | 25µM | - | - | - | - | -
CC1CCc2c(C(=O)Nc3ccc(N4CCOCC4)cc3)csc2C1 (stereo not given) | - | - | 7.08µM | - | - | -
Cc1ccccc1Nc1nc(-c2ccccc2)c(C(=O)Nc2cccnc2)s1 | - | - | ? | - | - | -
CC(=O)N(C(C)=O)c1nc(-c2ccccc2)cn1/N=C/c1ccccc1 | 31.6µM | - | ? | - | - | -
COc1cccc(-c2cc(C(=O)N3CCN(c4ncccn4)CC3)c3ccccc3n2)c1 | - | - | 18µM | - | - | .

Assay outcomes: PubChem BioAssay, National Center for Advancing Translational Sciences (NCATS)
